# ELG1 genotoxic: inducers of genotoxicity in HEK293T ELG1-luciferase cells; HEK293T ELG1-luciferase reporter, luminescence, 16 h; 330,000 tested, 1.3% active; AID 504466; Potency, µM (series often up to 46 µM), for inactives: top-dose activity change, positive = activation, most hits filed as activators; further: % of control where 0% means no effect; nearly all actives have a fitted effect of over 60% in size
#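 Genotoxic stress is detected as increased luminescence from luciferase-tagged ELG1 in HEK293T cells, measured with ONE-Glo after a 16 hr treatment at 37 °C.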
# Rab9 prom act: Rab9 promoter activation. Huh7 Rab9 promoter-luciferase reporter, luminescence, 24 h. Potency, µM (series often up to 9.22 µM), for inactives: top-dose activation, negative = inhibition, hits mostly activators. 320,000 tested, 2.8% active; further: % of control where 0% means no effect; nearly all actives have a fitted effect of over 60% in size
#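 Huh7 reporter line, Rab9 promoter upstream of luciferase. Compound exposure 24 h at 37 °C in reduced-serum medium with 10% FBS. Read-out: luminescence.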
# FLuc modulator: firefly luciferase modulation, counter-screen for miR-21 project; P08659; purified FLuc, Km substrates, luminescence inhibition; Potency, µM (top dose mostly 57.5 µM), for inactives: top-dose activity change, negative = inhibition, actives largely listed as inhibitors; 360,000 tested, 6.9% active;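 further: plate controls were vehicle for no effect and reference inhibitor for full effect; nearly all actives have a fitted effect of over 55% in size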
# Target sequence (P08659 whole entry, looked up): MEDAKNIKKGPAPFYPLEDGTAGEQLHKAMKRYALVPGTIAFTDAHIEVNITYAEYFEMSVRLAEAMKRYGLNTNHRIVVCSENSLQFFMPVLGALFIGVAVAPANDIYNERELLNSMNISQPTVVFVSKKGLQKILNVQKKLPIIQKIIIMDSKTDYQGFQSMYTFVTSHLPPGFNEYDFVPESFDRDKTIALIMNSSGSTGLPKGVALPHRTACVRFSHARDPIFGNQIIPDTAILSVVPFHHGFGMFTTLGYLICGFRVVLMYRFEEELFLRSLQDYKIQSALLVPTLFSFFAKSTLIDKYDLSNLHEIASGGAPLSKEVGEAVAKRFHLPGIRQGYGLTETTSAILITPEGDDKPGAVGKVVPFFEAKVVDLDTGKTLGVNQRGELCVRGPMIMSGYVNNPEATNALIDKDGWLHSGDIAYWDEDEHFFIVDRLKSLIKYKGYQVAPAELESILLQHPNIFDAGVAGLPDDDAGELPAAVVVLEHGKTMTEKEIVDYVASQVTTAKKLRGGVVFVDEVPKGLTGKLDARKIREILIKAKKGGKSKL
#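 Purified P. pyralis luciferase (10nM final) with 10uM D-luciferin and 10uM ATP (Km levels) in 50mM Tris acetate pH 7.5, 10mM Mg acetate, 0.01% Tween-20, 0.05% BSA; qHTS 6-point titration, ~60 µM downward; luminescence read.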
# ELG1 repair inh: inhibitors of ELG1-dependent DNA repair in HEK293T cells; HEK293T ELG1-luciferase reporter, luminescence, 16 h; DNA damage induced by 5-fluorouridine; Potency, µM (titrated, usually from 46.1 µM), for the others: top-dose activity change, negative = inhibition, actives largely listed as inhibitors; 330,000 tested, 2.3% active; AID 504467; further: on the % scale 0 is the no-effect control and ±100 the full control effect; nearly all actives have a fitted effect of over 55% in size
#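 Reporter activity after DNA damage by 5-fluorouridine is monitored. Compound-treated cells incubate 16 hr at 37 °C, then ONE-Glo is added for 30 min before luminescence reading.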
# NPC1 prom act: NPC1 promoter activation; 320,000 tested, 2.4% active; Potency, µM (top dose mostly 9.22 µM), without a hit: at the top dose activation, usual class: activators; AID 485313; Huh7 NPC1 promoter luciferase reporter, 24 h; further: % of control where 0% means no effect; nearly all actives have a fitted effect of over 60% in size
#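 In 1536-well qHTS, Huh7 cells harboring an NPC1 promoter–luciferase construct received compound for 24 h; activation was quantified by luminescence following luciferase reagent addition.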
# SMN2 splice up: SMN2 splice variant enhancement; AID 1458; HEK293 SMN2-luciferase splicing reporter, luminescence, 30-36 h; 210,000 tested, 2.8% active; Potency, µM (series often up to 46.1 µM), for the others: top-dose activity change, positive = activation, actives largely listed as activators; further: % of control where 0% means no effect; nearly all actives have a fitted effect of over 55% in size
#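 HEK293 cells carry an SMN2 […]–luciferase reporter in which exon 7 inclusion puts luciferase in frame. Cells were plated 10-12 h before compound addition, then incubated 30-36 h at 37C. ONE-Glo luminescence was read; sodium butyrate at 4.5 mM final served as control.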
# * marks the source's active call; other numbers are inactive results; ? = inconclusive; / = no result given; [ ] = dose if it differs, or a comment. Hits are enriched below; roughly 9.3% of the tested compounds scored in any of these assays. The call rests on the fitted dose curve; in most records, active means well fitted curve in the direction sought with a large enough effect; inconclusive means small, poorly fitted or top-dose-only effect, or another doubt; inactive means no such curve, though single readings can be large; an effect the other way counts as inactive or inconclusive. Potency means the concentration at half of the fitted maximal effect.
SMILES,ELG1 genotoxic,Rab9 prom act,FLuc modulator,ELG1 repair inh,NPC1 prom act,SMN2 splice up
COC(=O)c1c(C)[nH]c(C(=O)CC#N)c1C,7%,4%,-7%,16%,-2%,?
Cc1ccccc1-c1nc2ccccc2o1,3%,-6%,8.5µM*,28%,-1%,-8%
COc1ccc(C(=O)NC(Cc2c[nH]c3ccccc23)C(=O)O)cc1 (stereo unspecified),-2%,-2%,19µM*,8%,-11%,/
COc1ccc(-c2nc3sc(CCNC(=O)c4cc(OC)c(OC)c(OC)c4)c(C)n3n2)cc1,/,/,11µM*,/,/,/
Cn1c(CC(=O)NNC(=O)c2cccnc2)nc2ccccc21,1%,-1%,/,8%,1%,/
COCCCn1c(SCc2ccccc2)nc2cc(OC)c(OC)cc2c1=N,0%,-2%,-1%,16µM*,-1%,4%
N#CCCN/N=C(/Cc1nc2ccccc2[nH]1)c1cccc(Cl)c1,0%,19%,?,-14%,11%,0.56µM*
Cn1c(SCC(=O)Nc2ccc3c(c2)OCCO3)nnc1C1CC1,0%,1%,?,14%,10%,/
Oc1ccc(/C=N\Nc2cc(N3CCOCC3)nc(N3CCOCC3)n2)c(O)c1,-2%,-8%,?,10µM*,-6%,-2%
Cc1ccccc1-c1nnc(SCc2ccccc2)o1,15µM*,?,8.5µM*,?,?,14µM*
C/C(=N\NC(=O)c1cc(-c2ccc(Br)s2)[nH]n1)c1ccncc1,-4%,-5%,?,8%,-4%,/
CCCCn1c(N)c(N(CCC(C)C)C(=O)c2cc(S(=O)(=O)N3CCOCC3)ccc2F)c(=O)[nH]c1=O,-4%,2%,3%,7%,2%,/
CN(C)c1nc(N)c(C(=O)N=C(N)N)nc1Cl,/,-7%[46.1 µM],/,/,6%[46.1 µM],-13%
CCOc1cc(-c2ccccc2)nc(N)n1,22%,?,?,?,?,0%
COc1cccc2sc(NC(=O)c3ccc(Br)s3)nc12,?,?,2.4µM*,?,?,-7%
O=C(Nc1ccc(Cl)cn1)c1ccc2ccccc2n1,?,?,1.5µM*,?,?,20µM*
COc1cccc(/C=N/NC(=O)c2cnn(-c3ccccc3)c2N)c1,-2%,?,12µM*,?,?,/
Cc1ccc(C)c(OCc2cc(C(=O)N3CCOCC3)no2)c1,?,?,21µM*,?,23%,/
N/C(=N\OC(=O)c1cccs1)c1ccccc1,?,?,0.67µM*,?,?,?
COc1cc(/C=N/OCC(=O)NC23CC4CC(CC(C4)C2)C3)ccc1OCc1ccccc1,11%,16%,15µM*,-22%,11%,/
CCCCCCN1C=CC(=C/C=C(\C#N)C(=O)OCC)C=C1,-7%,-5%,9%,-2%,-1%,-7%
CC(C)(C)NS(=O)(=O)c1ccc(NC(=O)Cc2ccccc2[N+](=O)[O-])cc1,1%,0%,-11%,1%,-4%,-6%
O=C(Nc1nsc(-c2ccccc2)n1)c1cccs1,0.58µM*,1.1µM*,4.3µM*,?,1.6µM*,3.2µM*
Cc1nc(N)nc(Nc2ccc(C#N)cc2)c1Br,1%,-5%,0%,11%,-1%,/
COc1ccc(S(=O)(=O)N2CCOCC2)cc1NC(=O)c1cccs1,6%,-3%,1%,7%,2%,/
SMILES,ELG1 genotoxic,Rab9 prom act,FLuc modulator,ELG1 repair inh,NPC1 prom act,SMN2 splice up
CCCC(=O)N1CCN(c2ccc(NC(=O)C(C)(C)C)cc2Cl)CC1,-3%,-1%,-3%,-9%,-11%,-9%
O=C(N/N=C/c1ccc2ccccc2c1)c1ccc(COc2ccc3c(c2)CCC3)o1,?,?,2.7µM*,?,?,?
CCCn1c(/C=C/c2ccccc2)nc2ccccc21,?,1.8µM*,3µM*,?,1.8µM*,11µM*
COc1ccccc1Nc1nc(-c2sc(N)nc2C)cs1,1%,3%,?,?,0%,/
Cc1ccc(C(=O)COC(=O)CCCC(=O)Nc2cc(C(F)(F)F)ccc2Cl)cc1C,0%,-5%,2.4µM*,-2%,-3%,-8%
CCOC(=O)N1CCc2c(sc(NC(=O)c3ccc(S(=O)(=O)N4CCCC4)cc3)c2C#N)C1,-7%,-3%,-3%,16µM*,-7%,-46%
C=CCc1ccc(OCCn2cccc2C=O)c(OC)c1,15%,?,17µM*,?,?,-9%
Cc1ccc(/C=N/NC(=S)N2CCOCC2)cc1,?,5%,15µM*,?,12%,34%
CCC(C)c1ccc2oc(-c3ccc(NC(=O)c4ncn[nH]4)cc3)nc2c1 (stereo unspecified),?,6%,2.7µM*,?,15%,26%
Cc1ccc(C(=O)N2CCN(c3cc4c(cc3[N+](=O)[O-])n(C)c(=O)n4C)CC2)cc1,-2%,-3%,-1%,-13%,-4%,-27%
CC(=O)NCc1cc(-c2ccc(Cl)cc2)no1,6%,1%,-7%,28%,-1%,-1%
COc1cc(C)ccc1OCCOc1ccccc1Cl,?,?,19µM*,?,?,5%
O=C(NCc1cccnc1)c1ccc([N+](=O)[O-])cc1,0%,16%,-2%,8%,-1%,12%
FC(F)(F)c1ccc(-c2csc(-c3ccno3)n2)cc1,-1%,18%,27µM*,13%,11%,/
CC(C(=O)N1CCc2ccccc21)N(C)CC(=O)Nc1ccccc1Cl (stereo unspecified),-2%,-8%,/,-12%,0%,/
COc1ccc(NC(=O)Cc2c(F)cccc2Cl)cc1,?,22%,?,?,20%,?
Cc1ccc(NS(=O)(=O)c2ccc3[nH]c(=O)oc3c2)cc1Cl,0%,-2%,3%,14%,-2%,/
Cc1cc2c(cc(C(=O)OC(C(=O)NCc3ccco3)C(C)C)n2C)o1 (stereo unspecified),-9%,0%,-2%,23µM*,-1%,-17%

# Source: PubChem BioAssay
